Reference: PubChem BioAssay (EPA / NIEHS)
Inconclusive results are not listed. Activity calls are given as the source filed them. How the source made its calls: active means hit-call score of the fitted dose curve at least 0.9, where 1 is the maximum; inconclusive means response in the unintended direction; inactive means score below 0.9.

How the values were obtained:
NCBI gene 100848466 = assay: NVS_NR_bPR: NovaScreen (NVS) Nuclear Receptor Binding Assay for bovine Progextron Receptor (PR) (AID 2283343);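 on AC50: actives lower bound radioligand signal below DMSO meaning displacement of the label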
In short: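 Membranes from bovine uterus; radiolabelled ligand plus test chemical; 18 h; scintillation read-out. Activity = signal loss vs DMSO. Primary: 25 uM, duplicate; secondary: concentration series.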

[1] = target: Estrogen receptor beta (Homo sapiens) (UniProt Q92731); assay: OT_ER_ERbERb_0480: Odyssey Thera (OT) 8-hour HEK293T Protein-Complementation Assay for Estrogen Receptor-beta/-beta Homodimer (AID 2283357);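 further: active means signal gain over DMSO baseline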
Chain of Estrogen receptor beta (Homo sapiens) (Q92731 whole entry, looked up, the tested form may be a part): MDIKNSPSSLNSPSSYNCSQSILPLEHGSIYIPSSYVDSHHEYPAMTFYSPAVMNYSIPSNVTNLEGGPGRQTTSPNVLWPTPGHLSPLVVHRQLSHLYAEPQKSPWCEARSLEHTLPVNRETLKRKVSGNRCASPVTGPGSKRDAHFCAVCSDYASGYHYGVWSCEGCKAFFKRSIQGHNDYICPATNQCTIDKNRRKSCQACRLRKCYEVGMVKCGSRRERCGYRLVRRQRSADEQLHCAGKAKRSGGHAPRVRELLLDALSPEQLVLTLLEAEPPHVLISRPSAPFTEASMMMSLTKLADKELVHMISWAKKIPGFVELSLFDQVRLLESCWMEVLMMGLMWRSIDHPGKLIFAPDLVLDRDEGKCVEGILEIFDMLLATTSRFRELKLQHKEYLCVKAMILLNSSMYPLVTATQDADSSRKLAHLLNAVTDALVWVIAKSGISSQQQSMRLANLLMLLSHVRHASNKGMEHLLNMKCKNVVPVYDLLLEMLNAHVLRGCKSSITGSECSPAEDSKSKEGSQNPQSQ
In short: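 Cells (HEK293T, stable ER-beta LBD PCA pair) are treated 8 hours, fixed and Draq5-stained; signal is fluorescence intensity increase relative to vehicle, fitted in the gain direction.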

[2] = target: Retinoic acid receptor alpha (Homo sapiens) (UniProt P10276); assay: NVS_NR_hRAR_Antagonist: NovaScreen (NVS) Nuclear Receptor Binding Assay for human Retinoic Acid Alpha Receptor Antagonism (RAR) (AID 2283358)
In short: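 TR-FRET, cell-free, antagonist format; 2 h incubation after dosing; DMSO = baseline; signal loss fitted; 25 uM duplicate primary, then conc. series.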

[3] = target: bovine Estrogen Receptor (ER), ESR1 (gene 407238) (UniProt P49884); assay: NVS_NR_bER: NovaScreen (NVS) Nuclear Receptor Binding Assay for bovine Estrogen Receptor (ER) (AID 2283345);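 further: actives lower the bound radioligand count which means they displace the ER ligand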
In short: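 Scintillation counting of displaced radioligand gave the readout; bovine uterine membrane extract supplied the receptor. Measured 18 h post-dose, normalized to DMSO baseline. Single 25 uM duplicate screen preceded concentration-response follow-up.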

[4] = target: Estrogen receptor (Homo sapiens) (UniProt P03372); assay: OT_ER_ERaERa_1440: Odyssey Thera (OT) 24-hour HEK293T Protein-Complementation Assay for Estrogen Receptor-alpha/-alpha Homodimer (AID 2283349);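 further: hits raise fluorescence above DMSO for agonists and antagonists alike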
Chain of Estrogen receptor (Homo sapiens) (P03372 whole entry, looked up, the tested form may be a part): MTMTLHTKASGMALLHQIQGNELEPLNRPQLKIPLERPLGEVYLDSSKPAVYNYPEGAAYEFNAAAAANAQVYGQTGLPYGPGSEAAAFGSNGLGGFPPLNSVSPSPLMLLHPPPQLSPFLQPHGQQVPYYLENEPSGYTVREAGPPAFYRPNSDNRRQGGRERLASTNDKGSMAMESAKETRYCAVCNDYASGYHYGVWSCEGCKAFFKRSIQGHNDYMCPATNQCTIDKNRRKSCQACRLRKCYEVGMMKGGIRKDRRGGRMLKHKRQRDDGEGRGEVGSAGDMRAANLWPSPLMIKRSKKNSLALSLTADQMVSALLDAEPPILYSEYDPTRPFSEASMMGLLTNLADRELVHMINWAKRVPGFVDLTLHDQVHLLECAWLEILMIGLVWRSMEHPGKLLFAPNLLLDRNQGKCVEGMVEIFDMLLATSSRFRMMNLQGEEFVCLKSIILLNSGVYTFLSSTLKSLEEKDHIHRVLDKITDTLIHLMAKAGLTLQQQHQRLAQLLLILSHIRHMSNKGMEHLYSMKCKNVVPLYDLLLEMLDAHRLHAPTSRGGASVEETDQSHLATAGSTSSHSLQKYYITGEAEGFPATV
In short: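 Protein-fragment complementation between two human ERα ligand-binding domains (aa 310-547) in stably transfected HEK293T cells was monitored after 24 h treatment, using fluorescence intensity relative to vehicle controls.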

[5] = target: Estrogen receptor (Homo sapiens) (UniProt P03372); assay: OT_ER_ERaERa_0480: Odyssey Thera (OT) 8-hour HEK293T Protein-Complementation Assay for Estrogen Receptor-alpha/-alpha Homodimer (AID 2283351);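 further: rise in fluorescence from reassembled reporter fragments on ERα LBD homodimer in nucleus or whole cell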
In short: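 HEK293T cells stably expressing the human ERα ligand-binding domain (aa 310-547) as a homodimer PCA were dosed with compound for 8 h. Gain of fluorescence intensity versus DMSO vehicle was read by laser scanning cytometry.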

[6] = target: Estrogen receptor (Homo sapiens) + Estrogen receptor beta (Homo sapiens) (UniProt P03372+Q92731); assay: OT_ER_ERaERb_0480: Odyssey Thera (OT) 8-hour HEK293T Protein-Complementation Assay for Estrogen Receptor-alpha/-beta Heterodimer (AID 2283352)
Chain of Estrogen receptor (Homo sapiens) + Estrogen receptor beta (Homo sapiens) (P03372 whole entry, looked up, the tested form may be a part): as above
Chain of Estrogen receptor (Homo sapiens) + Estrogen receptor beta (Homo sapiens) (Q92731 whole entry, looked up, the tested form may be a part): as the sequence (Q92731 whole entry, looked up, the tested form may be a part) above
In short: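 HEK293T cells expressing ER-alpha/ER-beta LBD fusions to complementary reporter fragments were dosed with compound for 8 hours. Heterodimer formation was read as increased nuclear (agonist) or nuclear plus cytoplasmic (antagonist) mean fluorescence intensity versus DMSO vehicle.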

[7] = system: guinea pig Histamine Receptor (H2), gene 100729734; assay: NVS_GPCR_gH2: NovaScreen (NVS) G Protein-Coupled Receptor Assay for guinea pig Histamine Receptor (H2) (AID 2283342)
In short: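 Radioligand displacement on guinea pig striatal membranes, 1 h after dosing, filter-based scintillation counting; loss of signal versus DMSO. Single-point screen at 25 uM in duplicate, then concentration-response up to 50 uM.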

[8] = target: human Peroxisome Proliferator-activated Receptor alpha (PPARa), PPARA (gene 5465) (UniProt Q07869); assay: NVS_NR_hPPARa: NovaScreen (NVS) Nuclear Receptor Binding Assay for human Peroxisome Proliferator-activated Receptor alpha (PPARa) (AID 2283359);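 further: activity means loss of TR-FRET signal versus DMSO baseline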
Chain of human Peroxisome Proliferator-activated Receptor alpha (PPARa), PPARA (gene 5465) (Q07869 whole entry, looked up): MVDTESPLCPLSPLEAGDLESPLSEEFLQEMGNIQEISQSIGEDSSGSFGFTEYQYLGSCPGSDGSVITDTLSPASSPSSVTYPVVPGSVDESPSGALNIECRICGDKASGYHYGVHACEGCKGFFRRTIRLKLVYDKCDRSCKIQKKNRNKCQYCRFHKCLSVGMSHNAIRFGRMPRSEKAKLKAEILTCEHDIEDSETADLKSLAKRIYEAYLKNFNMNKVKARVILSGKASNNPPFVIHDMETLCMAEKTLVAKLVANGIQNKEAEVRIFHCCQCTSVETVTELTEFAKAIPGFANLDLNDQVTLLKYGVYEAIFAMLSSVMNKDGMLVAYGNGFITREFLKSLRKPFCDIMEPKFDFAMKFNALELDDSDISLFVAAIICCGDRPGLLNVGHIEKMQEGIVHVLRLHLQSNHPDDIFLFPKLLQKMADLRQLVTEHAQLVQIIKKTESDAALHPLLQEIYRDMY
In short: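 Chemicals were first screened in duplicate at 25 uM, and active ones were retested across concentration series. Binding was monitored by TR-FRET one hour after dosing, with decreased signal against DMSO counted as activity.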

[9] = target: chimpanzee Androgen Receptor (AR), AR (gene 747460) (UniProt O97775); assay: NVS_NR_cAR: NovaScreen (NVS) Nuclear Receptor Binding Assay for chimpanzee Androgen Receptor (AR) (AID 2283346);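 further: radioligand displacement from AR measured by scintillation counting in a cell-free assay; a loss of bound radioligand signal versus DMSO counts as binding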
In short: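 Cell-free competition binding with insect-cell (Sf9/Sf21) extracted chimpanzee AR; scintillation signal from lysate at 72 h. Screened in duplicate at 25 uM, then concentration-response for actives; fitting relative to DMSO.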

[10] = target: human Constitutive Androstane Receptor (CAR), NR1I3 (gene 9970) (UniProt Q14994); assay: NVS_NR_hCAR_Antagonist: NovaScreen (NVS) Nuclear Receptor Binding Assay for human Constitutive Androstane Receptor Antagonism (CAR) (AID 2283344)
Chain of human Constitutive Androstane Receptor (CAR), NR1I3 (gene 9970) (Q14994 whole entry, looked up): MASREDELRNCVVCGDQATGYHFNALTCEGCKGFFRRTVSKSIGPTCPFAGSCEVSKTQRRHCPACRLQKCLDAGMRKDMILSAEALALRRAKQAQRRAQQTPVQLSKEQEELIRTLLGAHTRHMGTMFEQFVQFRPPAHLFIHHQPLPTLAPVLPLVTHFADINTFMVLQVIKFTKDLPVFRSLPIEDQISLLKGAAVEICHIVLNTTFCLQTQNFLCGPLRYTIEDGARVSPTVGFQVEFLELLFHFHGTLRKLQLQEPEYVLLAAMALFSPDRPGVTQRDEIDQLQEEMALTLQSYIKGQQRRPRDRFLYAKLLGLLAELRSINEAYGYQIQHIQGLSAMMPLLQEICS
In short: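 Cell-free TR-FRET binding read 1 h after dosing, antagonist mode; loss of signal versus DMSO baseline. Primary screen in duplicate at a single 25 uM; actives retested in concentration series.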

[11] = target: Bile acid receptor (Homo sapiens) (UniProt Q96RI1); assay: NVS_NR_hFXR_Antagonist: NovaScreen (NVS) Nuclear Receptor Binding Assay for human Farnesoid X Receptor Antagonism (FXR) (AID 2283350)
Chain of Bile acid receptor (Homo sapiens) (Q96RI1 whole entry, looked up): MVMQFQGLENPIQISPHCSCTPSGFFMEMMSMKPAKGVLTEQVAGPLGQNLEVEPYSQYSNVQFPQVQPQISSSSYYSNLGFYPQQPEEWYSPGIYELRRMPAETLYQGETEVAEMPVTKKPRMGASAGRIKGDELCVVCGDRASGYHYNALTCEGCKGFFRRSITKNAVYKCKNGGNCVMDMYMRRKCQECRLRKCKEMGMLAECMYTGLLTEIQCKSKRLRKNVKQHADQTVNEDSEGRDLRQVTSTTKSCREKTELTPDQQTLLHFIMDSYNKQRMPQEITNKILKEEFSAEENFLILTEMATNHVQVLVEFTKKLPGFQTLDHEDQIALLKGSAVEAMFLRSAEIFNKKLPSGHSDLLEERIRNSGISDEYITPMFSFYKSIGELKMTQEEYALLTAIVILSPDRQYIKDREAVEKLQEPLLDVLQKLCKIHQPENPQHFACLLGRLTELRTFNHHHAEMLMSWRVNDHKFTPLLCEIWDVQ
In short: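 Cell-free TR-FRET ligand-binding read-out on human FXR (NR1H4) in antagonist mode, measured 1 h after dosing. Primary screen in duplicate at 25 uM, actives retested in concentration series; signal loss scored versus DMSO.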

[12] = target: bovine Gamma-Aminobutyric Acid Type A Receptor Agonist (GABAR Agonist), GABRA1 (gene 780973) (UniProt P08219); assay: NVS_LGIC_bGABAR_Agonist: NovaScreen (NVS) Ligand-Gated Ion Channel Assay for bovine Gamma-Aminobutyric Acid Type A Receptor Agonist (GABAR Agonist) (AID 2283338)
Chain of bovine Gamma-Aminobutyric Acid Type A Receptor Agonist (GABAR Agonist), GABRA1 (gene 780973) (P08219 whole entry, looked up): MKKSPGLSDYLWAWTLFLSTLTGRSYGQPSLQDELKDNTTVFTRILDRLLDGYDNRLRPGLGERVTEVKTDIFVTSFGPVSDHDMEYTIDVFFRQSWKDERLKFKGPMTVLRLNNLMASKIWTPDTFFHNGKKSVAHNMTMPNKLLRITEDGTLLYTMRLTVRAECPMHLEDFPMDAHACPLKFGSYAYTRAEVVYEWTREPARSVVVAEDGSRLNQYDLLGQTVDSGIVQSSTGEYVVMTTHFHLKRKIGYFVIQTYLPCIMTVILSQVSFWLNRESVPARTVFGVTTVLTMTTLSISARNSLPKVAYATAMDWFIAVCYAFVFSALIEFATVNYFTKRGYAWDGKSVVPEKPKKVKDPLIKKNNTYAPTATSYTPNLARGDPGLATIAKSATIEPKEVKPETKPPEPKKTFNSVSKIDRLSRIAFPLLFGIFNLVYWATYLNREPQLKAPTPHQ
In short: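 Radioligand binding to bovine cerebellar membranes in agonist format, read by filter-based scintillation counting after 1 h. Primary screen in duplicate at 25 uM, with actives followed in concentration series. Gain of signal versus DMSO.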

[13] = target: rat Glycine Receptor, Strychnine-sensitive (GlyRStrySens), Glra1 (gene 25674) (UniProt P07727); assay: NVS_LGIC_rGlyRStrySens: NovaScreen (NVS) Ligand-Gated Ion Channel Assay for rat Glycine Receptor, Strychnine-sensitive (GlyRStrySens) (AID 2283341)
In short: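 Radioligand displacement on rat spinal cord membranes, 1 hr, filter scintillation read-out. Single-concentration duplicate screen at 25 uM; chemicals meeting threshold (e.g., 30% inhibition) rerun in concentration-response up to 50 uM. Loss of binding fitted versus DMSO.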

PGR (gene 5241) = PGR (gene 5241) (UniProt P06401); assay: NVS_NR_hPR: NovaScreen (NVS) Nuclear Receptor Binding Assay for human Progestron Receptor (PR) (AID 2283360);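 further: active means loss of bound radioligand signal versus DMSO baseline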
Chain of PGR (gene 5241) (P06401 whole entry, looked up): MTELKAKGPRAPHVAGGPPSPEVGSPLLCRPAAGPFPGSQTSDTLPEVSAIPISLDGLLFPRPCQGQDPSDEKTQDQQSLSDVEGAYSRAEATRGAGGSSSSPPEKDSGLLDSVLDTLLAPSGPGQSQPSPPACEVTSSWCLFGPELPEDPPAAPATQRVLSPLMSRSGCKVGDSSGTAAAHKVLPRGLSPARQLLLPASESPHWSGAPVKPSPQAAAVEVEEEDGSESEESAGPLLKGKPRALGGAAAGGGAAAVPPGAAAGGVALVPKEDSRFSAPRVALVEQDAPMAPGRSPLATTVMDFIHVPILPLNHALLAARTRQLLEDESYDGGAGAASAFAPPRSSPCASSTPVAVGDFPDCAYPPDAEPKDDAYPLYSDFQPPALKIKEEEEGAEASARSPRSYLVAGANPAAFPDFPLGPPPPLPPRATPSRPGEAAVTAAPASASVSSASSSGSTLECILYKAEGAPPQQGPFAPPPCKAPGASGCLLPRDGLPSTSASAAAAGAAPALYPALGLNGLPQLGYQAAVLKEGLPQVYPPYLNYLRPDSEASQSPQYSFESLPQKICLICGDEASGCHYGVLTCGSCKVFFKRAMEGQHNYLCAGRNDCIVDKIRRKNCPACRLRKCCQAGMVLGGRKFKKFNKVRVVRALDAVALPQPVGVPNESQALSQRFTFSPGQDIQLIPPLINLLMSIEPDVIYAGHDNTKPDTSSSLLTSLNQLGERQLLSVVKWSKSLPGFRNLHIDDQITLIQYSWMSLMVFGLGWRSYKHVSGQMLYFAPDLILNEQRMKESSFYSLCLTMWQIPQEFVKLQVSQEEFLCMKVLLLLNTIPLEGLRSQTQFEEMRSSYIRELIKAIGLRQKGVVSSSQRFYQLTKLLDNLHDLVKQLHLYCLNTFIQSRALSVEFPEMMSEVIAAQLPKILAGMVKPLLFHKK
In short: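 T47D lysate; tritiated or iodinated radioligand; scintillation count at 18 h. DMSO = negative control/baseline. Primary: 25 uM, duplicate. Secondary: concentration series for actives.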

[14] = target: rat Glutamate, MK-801 Agonist Site (GluNMDA_MK801), Grin1 (gene 24408) (UniProt P35439); assay: NVS_LGIC_rGluNMDA_MK801_Agonist: NovaScreen (NVS) Ligand-Gated Ion Channel Assay for rat Glutamate, MK-801 Agonist Site (GluNMDA_MK801) (AID 2283340)
In short: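 Radioligand binding at MK-801 site in rat forebrain membranes, 1.5 h incubation, filter-based scintillation counting. Initially 25 uM in duplicate; actives then run in concentration-response up to 50 uM, fitted for gain of signal versus DMSO.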

[15] = target: human Thyroid Receptor Alpha (TRa), THRA (gene 7067) (UniProt P10827); assay: NVS_NR_hTRa_Antagonist: NovaScreen (NVS) Nuclear Receptor Binding Assay for human Thyroid Receptor Alpha Antagonism (TRa) (AID 2283362);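 further: activity is loss of signal relative to DMSO baseline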
In short: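 Cell-free binding assay on extracted receptor protein, read 1 h after chemical dosing by AlphaLISA chemiluminescence; loss of signal relative to DMSO baseline marks antagonism. Primary screen ran in duplicate at 25 uM, with concentration series for actives.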

O=C1OC(c2ccc(O)cc2)(c2ccc(O)cc2)c2ccccc21
outcome (NCBI gene 100848466): inactive | AC50 [1]: 12 µM (active) | outcome [2]: inactive

O=[Si]=O
outcome [3]: inactive | outcome [4]: inactive | outcome [5]: inactive | outcome [6]: inactive | outcome [1]: inactive

CCCCC(CC)COC(=O)CCCCCCCC(=O)OCC(CC)CCCC (stereo not given)
outcome [3]: inactive | outcome [1]: inactive

CC(=O)O[C@]1(C(C)=O)CC[C@H]2[C@@H]3C=C(Cl)C4=CC(=O)[C@@H]5C[C@@H]5[C@]4(C)[C@H]3CC[C@@]21C
outcome [7]: inactive | AC50 (NCBI gene 100848466): 0.0857 µM (active) | outcome [1]: inactive | outcome [8]: inactive

CCc1cc(C2=C(C(=O)O)N(c3ccccc3C(F)(F)F)S(=O)(=O)c3ccccc32)cc2c1OCO2
AC50 [9]: 25 µM (active)

COc1ccc(OC(F)(F)F)cc1CN[C@H]1CCCN[C@H]1c1ccccc1
AC50 [7]: 7.67 µM (active) | outcome [10]: inactive | outcome [4]: inactive | AC50 [11]: 40.2 µM (active) | outcome [6]: inactive | outcome [8]: inactive

O=C1c2c(O)cccc2Cc2cccc(O)c21
AC50 (NCBI gene 100848466): 42.7 µM (active)

CCc1nc(N)nc(N)c1-c1ccc(Cl)cc1
AC50 [12]: 8.29 µM (active) | AC50 [13]: 2.7 µM (active) | AC50 [7]: 2.94 µM (active) | outcome [4]: inactive | outcome [5]: inactive | outcome [6]: inactive | outcome [1]: inactive | outcome (PGR (gene 5241)): inactive

Cn1cnc2c1c(=O)[nH]c(=O)n2C
outcome [7]: inactive | outcome (PGR (gene 5241)): inactive

CN(C)CCCN1c2ccccc2Sc2ccc(Cl)cc21
outcome [12]: inactive | AC50 [14]: 25 µM (active) | AC50 [7]: 1.42 µM (active) | outcome [11]: inactive

O=C1NC(=O)C(c2ccccc2)(c2ccccc2)N1
outcome [10]: inactive | outcome [15]: inactive

CN(C)C(=O)NC1(c2ccccc2)CCN(CC[C@@]2(c3ccc(F)c(F)c3)CN(C(=O)c3ccccc3)CCO2)CC1
AC50 [7]: 0.276 µM (active) | outcome [11]: inactive
